This passage reports binding signal results from paper PMC7862700, “An all-to-all approach to the identification of sequence-specific readers for epigenetic DNA modifications on cytosine”.

What all share (assay): DAPPL (digital affinity profiling via proximity ligation, sequencing); 10 mM Tris-HCl pH 7.5, 50 mM NaCl, 1 mM DTT, 4% glycerol, room temperature, 30 min; GST-TFs on glutathione beads, 16-mer random dsDNA library, 0.1% formaldehyde crosslink after washing; high values mean tight binding
The target in one assay is T1, FLI1 (Homo sapiens, UniProt Q01543 1-452).
T1 sequence: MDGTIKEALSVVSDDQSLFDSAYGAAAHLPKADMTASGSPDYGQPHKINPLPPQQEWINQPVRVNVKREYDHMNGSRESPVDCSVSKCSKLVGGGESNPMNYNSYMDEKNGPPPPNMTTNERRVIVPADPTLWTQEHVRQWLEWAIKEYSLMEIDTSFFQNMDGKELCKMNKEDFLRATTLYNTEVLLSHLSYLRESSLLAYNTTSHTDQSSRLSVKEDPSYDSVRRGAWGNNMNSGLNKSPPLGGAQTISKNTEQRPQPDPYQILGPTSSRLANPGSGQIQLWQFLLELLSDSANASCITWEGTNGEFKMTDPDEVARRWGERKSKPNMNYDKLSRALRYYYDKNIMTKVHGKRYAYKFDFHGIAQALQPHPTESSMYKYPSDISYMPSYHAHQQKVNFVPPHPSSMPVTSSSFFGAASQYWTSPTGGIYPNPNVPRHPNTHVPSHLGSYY
The note with it: protein: recombinant; tags: N-terminal GST; dsDNA, one strand shown. The essentials: (§1)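 In yeast, human transcription factors were expressed with a GST fusion, then pulled down on glutathione beads and given DNA barcodes. Pooled with a tag-only sample, they were exposed to 200 nmole of a 16-mer random double-stranded DNA library (Tris/NaCl/DTT/glycerol buffer, room temperature, 30 min), washed, crosslinked with 0.1% formaldehyde, proximity-ligated using BsaI/T4 ligase for 1 h at 37 °C, PCR-amplified and read on an Illumina NextSeq500. Each hexamer's frequency of reads for a factor, divided by the matching frequency for the tag-only sample, gives the binding signal.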

The target in a further assay is T2, ELK1 (Homo sapiens, UniProt P19419 1-428).
T2 sequence: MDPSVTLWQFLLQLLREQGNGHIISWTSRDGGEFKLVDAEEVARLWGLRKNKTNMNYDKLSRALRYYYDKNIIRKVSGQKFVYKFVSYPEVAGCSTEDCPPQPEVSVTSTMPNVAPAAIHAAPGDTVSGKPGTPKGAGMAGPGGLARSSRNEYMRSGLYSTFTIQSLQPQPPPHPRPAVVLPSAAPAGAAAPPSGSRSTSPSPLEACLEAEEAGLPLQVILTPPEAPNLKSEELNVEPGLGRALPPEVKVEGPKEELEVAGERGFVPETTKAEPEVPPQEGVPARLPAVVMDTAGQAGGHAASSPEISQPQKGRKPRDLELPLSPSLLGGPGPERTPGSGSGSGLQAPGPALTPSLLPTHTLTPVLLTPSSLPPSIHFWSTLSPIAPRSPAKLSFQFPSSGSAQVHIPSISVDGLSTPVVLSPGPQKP
Conditions: protein: recombinant; tags: N-terminal GST; dsDNA, one strand shown. Summed up:
as §1

For a further assay, the target named is T3, GABPA (Homo sapiens, UniProt Q06546 1-454).
T3 sequence: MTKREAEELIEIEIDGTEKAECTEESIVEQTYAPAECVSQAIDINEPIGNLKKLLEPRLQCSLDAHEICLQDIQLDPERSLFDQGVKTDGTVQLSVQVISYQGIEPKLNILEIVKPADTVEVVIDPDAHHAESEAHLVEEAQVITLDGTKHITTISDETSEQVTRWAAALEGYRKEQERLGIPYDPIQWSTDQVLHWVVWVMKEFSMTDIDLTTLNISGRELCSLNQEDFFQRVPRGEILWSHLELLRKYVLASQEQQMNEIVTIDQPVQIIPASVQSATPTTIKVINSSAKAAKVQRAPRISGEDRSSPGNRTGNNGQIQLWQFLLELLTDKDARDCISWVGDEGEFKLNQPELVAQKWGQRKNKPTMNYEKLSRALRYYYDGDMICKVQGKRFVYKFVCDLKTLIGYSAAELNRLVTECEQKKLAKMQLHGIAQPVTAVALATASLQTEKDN
The note with it: protein: recombinant; tags: N-terminal GST; dsDNA, one strand shown. Summed up:
as §1

For a further assay, the target named is T4, ERG (Homo sapiens, UniProt P11308 1-479).
T4 sequence: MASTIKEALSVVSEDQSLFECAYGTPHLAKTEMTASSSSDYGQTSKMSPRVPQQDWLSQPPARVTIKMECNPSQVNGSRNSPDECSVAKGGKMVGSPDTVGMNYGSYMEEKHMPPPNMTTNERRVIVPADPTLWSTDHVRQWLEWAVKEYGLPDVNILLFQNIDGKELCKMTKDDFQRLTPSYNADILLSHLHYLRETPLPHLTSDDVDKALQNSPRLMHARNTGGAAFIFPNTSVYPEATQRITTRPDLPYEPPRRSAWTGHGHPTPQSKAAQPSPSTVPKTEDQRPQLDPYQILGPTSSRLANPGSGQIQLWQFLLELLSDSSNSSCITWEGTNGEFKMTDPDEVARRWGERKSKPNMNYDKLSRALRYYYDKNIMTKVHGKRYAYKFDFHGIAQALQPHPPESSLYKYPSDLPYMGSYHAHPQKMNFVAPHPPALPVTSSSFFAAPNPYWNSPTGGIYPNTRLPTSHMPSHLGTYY
Conditions: protein: recombinant; tags: N-terminal GST; dsDNA, one strand shown. The essentials: as §1

For the next assay, the target named is ELF1 (Homo sapiens, UniProt P32519 1-619). The note with it: protein: recombinant; tags: N-terminal GST; dsDNA, one strand shown. Summed up:
as §1

Another assay addresses T5, EHF (Homo sapiens, UniProt Q9NZC4 1-300).
T5 sequence: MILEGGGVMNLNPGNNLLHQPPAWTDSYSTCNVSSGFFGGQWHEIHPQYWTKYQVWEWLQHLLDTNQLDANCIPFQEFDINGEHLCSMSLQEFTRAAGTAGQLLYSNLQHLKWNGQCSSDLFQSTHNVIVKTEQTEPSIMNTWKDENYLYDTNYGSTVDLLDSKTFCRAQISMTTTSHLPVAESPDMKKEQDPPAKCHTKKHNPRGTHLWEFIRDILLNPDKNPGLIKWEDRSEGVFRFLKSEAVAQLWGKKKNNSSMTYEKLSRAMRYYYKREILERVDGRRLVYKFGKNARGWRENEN
The note with it: protein: recombinant; tags: N-terminal GST; dsDNA, one strand shown. Summed up:
as §1

The next assay has as its target SPI1 (Homo sapiens, UniProt P17947 1-270). Conditions: protein: recombinant; tags: N-terminal GST; dsDNA, one strand shown. Summed up: as §1
Another assay has as its target SPIB (Homo sapiens, UniProt Q01892 1-262). The note with it: protein: recombinant; tags: N-terminal GST; dsDNA, one strand shown. The essentials:
as §1

In a further assay the target is T6, ELK3 (Homo sapiens, UniProt P41970 1-407).
T6 sequence: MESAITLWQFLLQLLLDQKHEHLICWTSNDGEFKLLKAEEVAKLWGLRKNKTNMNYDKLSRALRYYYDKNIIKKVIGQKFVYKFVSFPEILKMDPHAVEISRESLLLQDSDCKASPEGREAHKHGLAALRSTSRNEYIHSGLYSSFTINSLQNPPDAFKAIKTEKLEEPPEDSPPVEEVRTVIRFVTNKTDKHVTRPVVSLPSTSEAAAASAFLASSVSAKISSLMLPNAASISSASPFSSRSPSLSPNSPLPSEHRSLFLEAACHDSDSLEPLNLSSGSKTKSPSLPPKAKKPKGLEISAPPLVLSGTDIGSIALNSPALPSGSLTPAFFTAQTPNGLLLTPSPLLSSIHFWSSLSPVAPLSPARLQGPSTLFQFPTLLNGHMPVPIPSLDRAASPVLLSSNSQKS
Conditions: protein: recombinant; tags: N-terminal GST; dsDNA, one strand shown. Summed up: as §1

Another assay deals with T7, FEV (Homo sapiens, UniProt Q99581 1-238).
T7 sequence: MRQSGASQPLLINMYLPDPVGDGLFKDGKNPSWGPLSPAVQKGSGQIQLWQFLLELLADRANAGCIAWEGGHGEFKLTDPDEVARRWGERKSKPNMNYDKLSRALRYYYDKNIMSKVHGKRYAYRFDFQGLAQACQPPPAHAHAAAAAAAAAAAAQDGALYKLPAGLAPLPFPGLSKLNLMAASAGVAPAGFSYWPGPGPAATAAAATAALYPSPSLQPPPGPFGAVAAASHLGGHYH
Conditions: protein: recombinant; tags: N-terminal GST; dsDNA, one strand shown. The essentials: as §1

For another assay, the target named is ETV5 (Homo sapiens, UniProt P41161 1-510). The note with it: protein: recombinant; tags: N-terminal GST; dsDNA, one strand shown. The essentials: as §1
The target in a further assay is HSF1 (Homo sapiens, UniProt Q00613 1-529). The note with it: protein: recombinant; tags: N-terminal GST; chain copies: 3; dsDNA, one strand shown. The essentials: as §1
For the next assay, the target named is T8, SPIC (Homo sapiens, UniProt Q8N5J4 1-248).
T8 sequence: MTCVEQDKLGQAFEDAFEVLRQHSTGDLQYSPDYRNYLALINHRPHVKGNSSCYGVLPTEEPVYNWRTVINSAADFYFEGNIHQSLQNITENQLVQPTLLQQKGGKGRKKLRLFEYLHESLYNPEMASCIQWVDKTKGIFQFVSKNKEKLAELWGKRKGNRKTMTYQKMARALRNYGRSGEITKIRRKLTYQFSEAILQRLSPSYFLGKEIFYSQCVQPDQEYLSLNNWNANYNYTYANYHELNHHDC
Conditions: protein: recombinant; tags: N-terminal GST; dsDNA, one strand shown. The essentials: as §1

A further assay has as its target ELF4 (Homo sapiens, UniProt Q99607 1-663). The note with it: protein: recombinant; tags: N-terminal GST; dsDNA, one strand shown. The essentials:
as §1

For another assay, the target named is T9, ELK4 (Homo sapiens, UniProt P28324-2 1-405).
T9 sequence: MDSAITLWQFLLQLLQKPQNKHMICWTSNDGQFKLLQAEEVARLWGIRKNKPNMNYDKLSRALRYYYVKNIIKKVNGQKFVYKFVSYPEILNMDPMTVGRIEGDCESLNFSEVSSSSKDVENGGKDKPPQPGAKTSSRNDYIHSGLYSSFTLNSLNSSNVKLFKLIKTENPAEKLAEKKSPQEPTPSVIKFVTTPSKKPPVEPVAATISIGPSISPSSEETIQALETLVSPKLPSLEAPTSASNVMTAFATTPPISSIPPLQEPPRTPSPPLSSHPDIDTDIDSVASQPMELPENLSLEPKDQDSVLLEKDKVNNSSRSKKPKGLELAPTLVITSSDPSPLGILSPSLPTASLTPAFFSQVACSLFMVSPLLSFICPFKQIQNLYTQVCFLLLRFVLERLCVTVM
Conditions: protein: recombinant; tags: N-terminal GST; dsDNA, one strand shown. The essentials:
as §1

For a further assay, the target named is T10, ETV2 (Homo sapiens, UniProt O00321 1-342).
T10 sequence: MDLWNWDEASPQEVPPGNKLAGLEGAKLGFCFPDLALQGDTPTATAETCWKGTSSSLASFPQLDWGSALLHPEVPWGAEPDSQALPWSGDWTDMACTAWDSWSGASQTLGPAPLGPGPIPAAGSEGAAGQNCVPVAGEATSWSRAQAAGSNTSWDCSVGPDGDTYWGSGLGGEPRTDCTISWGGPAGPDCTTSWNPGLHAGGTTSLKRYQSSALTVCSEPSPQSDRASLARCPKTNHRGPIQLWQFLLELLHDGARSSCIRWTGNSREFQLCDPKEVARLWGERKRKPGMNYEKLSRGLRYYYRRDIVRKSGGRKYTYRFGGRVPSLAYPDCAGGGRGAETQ
Conditions: protein: recombinant; tags: N-terminal GST; dsDNA, one strand shown. Summed up: as §1

The next assay deals with T11, ELF3 (Homo sapiens, UniProt P78545 1-371).
T11 sequence: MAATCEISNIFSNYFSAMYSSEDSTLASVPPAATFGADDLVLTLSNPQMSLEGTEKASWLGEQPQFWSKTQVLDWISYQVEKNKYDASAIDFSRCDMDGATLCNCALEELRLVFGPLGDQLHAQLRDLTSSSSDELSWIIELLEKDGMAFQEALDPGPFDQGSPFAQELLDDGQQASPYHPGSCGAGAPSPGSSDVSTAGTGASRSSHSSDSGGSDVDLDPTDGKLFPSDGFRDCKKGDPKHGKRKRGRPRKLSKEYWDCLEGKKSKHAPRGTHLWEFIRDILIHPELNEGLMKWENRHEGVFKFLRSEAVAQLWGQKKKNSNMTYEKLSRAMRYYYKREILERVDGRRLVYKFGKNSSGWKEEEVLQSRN
The note with it: protein: recombinant; tags: N-terminal GST; dsDNA, one strand shown. The essentials:
as §1

In a further assay the target is CRX (Homo sapiens, UniProt O43186 1-299). The note with it: protein: recombinant; tags: N-terminal GST; dsDNA, one strand shown. Summed up:
as §1

The target in another assay is ETV1 (Homo sapiens, UniProt P50549 1-477). The note with it: protein: recombinant; tags: N-terminal GST; dsDNA, one strand shown. Summed up: as §1
Sequence of ETV1 (P50549 whole entry): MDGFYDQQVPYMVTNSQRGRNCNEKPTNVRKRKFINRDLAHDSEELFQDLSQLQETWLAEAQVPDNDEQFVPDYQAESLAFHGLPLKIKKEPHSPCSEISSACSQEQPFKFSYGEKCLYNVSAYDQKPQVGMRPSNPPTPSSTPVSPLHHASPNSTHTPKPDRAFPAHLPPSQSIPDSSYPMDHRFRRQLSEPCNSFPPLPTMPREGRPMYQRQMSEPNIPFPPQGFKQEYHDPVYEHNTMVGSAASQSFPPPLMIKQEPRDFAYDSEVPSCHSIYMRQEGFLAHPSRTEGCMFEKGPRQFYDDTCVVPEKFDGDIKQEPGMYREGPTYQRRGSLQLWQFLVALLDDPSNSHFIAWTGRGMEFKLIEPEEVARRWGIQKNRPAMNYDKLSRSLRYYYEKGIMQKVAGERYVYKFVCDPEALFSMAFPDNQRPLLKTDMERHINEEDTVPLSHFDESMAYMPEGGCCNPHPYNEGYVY

Sequence of SPIB (Q01892 whole entry): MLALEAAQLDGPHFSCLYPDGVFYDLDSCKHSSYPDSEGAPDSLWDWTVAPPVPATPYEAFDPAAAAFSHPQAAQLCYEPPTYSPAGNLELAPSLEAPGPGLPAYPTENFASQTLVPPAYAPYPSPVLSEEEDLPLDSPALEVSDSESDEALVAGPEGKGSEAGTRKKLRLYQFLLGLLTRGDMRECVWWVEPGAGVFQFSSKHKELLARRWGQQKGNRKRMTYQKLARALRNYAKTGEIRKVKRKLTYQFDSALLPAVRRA
Sequence of CRX (O43186 whole entry): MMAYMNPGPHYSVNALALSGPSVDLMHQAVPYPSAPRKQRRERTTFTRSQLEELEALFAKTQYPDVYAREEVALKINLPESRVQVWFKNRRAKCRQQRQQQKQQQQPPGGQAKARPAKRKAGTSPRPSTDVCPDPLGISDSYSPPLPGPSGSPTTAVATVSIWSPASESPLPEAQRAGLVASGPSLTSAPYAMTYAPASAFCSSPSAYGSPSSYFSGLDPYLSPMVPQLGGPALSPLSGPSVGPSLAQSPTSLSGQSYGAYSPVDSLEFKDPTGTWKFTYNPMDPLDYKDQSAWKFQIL
Sequence of ELF4 (Q99607 whole entry): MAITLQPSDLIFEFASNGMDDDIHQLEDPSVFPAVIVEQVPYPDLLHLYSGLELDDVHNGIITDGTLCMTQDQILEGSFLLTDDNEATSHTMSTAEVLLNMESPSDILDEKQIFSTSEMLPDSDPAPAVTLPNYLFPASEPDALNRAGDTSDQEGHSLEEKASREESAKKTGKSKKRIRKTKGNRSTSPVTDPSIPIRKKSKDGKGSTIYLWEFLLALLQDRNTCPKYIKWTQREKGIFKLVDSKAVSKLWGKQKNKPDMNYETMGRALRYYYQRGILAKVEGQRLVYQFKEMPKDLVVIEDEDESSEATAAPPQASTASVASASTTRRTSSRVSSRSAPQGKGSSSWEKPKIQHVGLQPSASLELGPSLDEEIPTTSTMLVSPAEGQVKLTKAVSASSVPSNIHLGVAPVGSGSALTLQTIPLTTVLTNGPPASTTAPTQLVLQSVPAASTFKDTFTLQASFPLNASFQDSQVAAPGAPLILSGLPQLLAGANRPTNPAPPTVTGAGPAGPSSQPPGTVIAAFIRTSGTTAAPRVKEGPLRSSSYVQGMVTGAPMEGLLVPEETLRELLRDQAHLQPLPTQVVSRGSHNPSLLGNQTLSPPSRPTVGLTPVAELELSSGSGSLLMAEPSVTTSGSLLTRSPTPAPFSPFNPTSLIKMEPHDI
Sequence of HSF1 (Q00613 whole entry): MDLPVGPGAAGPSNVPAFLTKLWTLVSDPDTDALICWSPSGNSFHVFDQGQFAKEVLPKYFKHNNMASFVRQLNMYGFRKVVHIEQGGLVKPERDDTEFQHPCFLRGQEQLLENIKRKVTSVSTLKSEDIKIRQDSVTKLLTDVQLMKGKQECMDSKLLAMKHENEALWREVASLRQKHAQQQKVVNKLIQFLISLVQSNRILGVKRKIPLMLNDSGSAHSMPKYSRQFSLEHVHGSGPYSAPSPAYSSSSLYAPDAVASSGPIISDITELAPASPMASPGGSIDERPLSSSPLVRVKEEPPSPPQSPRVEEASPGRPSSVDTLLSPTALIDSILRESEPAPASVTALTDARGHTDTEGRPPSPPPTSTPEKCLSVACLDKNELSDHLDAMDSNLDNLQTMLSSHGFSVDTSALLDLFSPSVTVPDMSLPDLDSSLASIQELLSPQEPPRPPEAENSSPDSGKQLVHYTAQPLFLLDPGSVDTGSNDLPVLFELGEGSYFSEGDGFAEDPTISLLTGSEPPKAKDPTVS
Sequence of ETV5 (P41161 whole entry): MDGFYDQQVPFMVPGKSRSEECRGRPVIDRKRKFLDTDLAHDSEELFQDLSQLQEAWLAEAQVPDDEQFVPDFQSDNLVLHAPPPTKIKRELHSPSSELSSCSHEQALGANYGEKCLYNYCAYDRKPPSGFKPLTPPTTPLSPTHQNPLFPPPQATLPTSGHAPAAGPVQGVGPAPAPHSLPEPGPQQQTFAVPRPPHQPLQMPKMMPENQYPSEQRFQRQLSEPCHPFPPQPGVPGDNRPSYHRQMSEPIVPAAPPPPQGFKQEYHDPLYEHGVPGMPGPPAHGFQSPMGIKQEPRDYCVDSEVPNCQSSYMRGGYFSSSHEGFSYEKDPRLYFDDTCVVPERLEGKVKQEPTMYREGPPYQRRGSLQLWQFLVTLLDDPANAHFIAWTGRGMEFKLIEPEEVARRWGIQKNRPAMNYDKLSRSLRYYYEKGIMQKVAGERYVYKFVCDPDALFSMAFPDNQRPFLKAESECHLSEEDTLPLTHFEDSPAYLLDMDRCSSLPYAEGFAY
Sequence of ELF1 (P32519 whole entry): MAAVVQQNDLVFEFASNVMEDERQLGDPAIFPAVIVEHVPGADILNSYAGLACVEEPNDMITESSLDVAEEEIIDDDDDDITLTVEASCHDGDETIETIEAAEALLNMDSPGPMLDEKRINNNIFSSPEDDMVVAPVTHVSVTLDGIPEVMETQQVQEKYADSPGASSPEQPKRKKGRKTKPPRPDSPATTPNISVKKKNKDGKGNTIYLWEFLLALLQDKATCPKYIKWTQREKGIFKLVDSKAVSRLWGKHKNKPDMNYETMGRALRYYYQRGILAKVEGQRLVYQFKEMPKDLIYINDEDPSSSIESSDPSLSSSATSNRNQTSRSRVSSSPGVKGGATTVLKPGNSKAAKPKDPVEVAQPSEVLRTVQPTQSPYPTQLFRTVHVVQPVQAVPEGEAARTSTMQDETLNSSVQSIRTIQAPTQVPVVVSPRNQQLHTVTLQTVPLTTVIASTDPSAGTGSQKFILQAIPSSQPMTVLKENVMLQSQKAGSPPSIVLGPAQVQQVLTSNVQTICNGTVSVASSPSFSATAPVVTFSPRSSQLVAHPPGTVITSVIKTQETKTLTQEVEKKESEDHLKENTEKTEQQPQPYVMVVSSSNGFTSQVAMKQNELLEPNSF

Consider TTTTTA, for which the binding signal in the assay with FLI1 was 1.23 fold enrichment (6-mer frequency, TF over GST control); with ELK1, 1.2 fold enrichment (6-mer frequency, TF over GST control); with GABPA, 1.23 fold enrichment (6-mer frequency, TF over GST control); in the assay with ERG, 1.25 fold enrichment (6-mer frequency, TF over GST control); in the assay with ELF1, 1.35 fold enrichment (6-mer frequency, TF over GST control); with EHF, 1.37 fold enrichment (6-mer frequency, TF over GST control). In addition, the binding signal with SPI1 is 1.47 fold enrichment (6-mer frequency, TF over GST control); in the assay with SPIB it was 1.37 fold enrichment (6-mer frequency, TF over GST control); in the assay with ELK3, 1.3 fold enrichment (6-mer frequency, TF over GST control); with FEV it was 1.34 fold enrichment (6-mer frequency, TF over GST control); with ETV5, 1.3 fold enrichment (6-mer frequency, TF over GST control); with HSF1, 1.42 fold enrichment (6-mer frequency, TF over GST control). Moreover, the binding signal in the assay with SPIC was 1.32 fold enrichment (6-mer frequency, TF over GST control); with ELF4, 1.34 fold enrichment (6-mer frequency, TF over GST control); in the assay with ELK4, 1.37 fold enrichment (6-mer frequency, TF over GST control); in the assay with ETV2 it was 1.38 fold enrichment (6-mer frequency, TF over GST control); in the assay with ELF3 it was 1.43 fold enrichment (6-mer frequency, TF over GST control); with CRX, 1.65 fold enrichment (6-mer frequency, TF over GST control). In addition, the binding signal with ETV1 is 1.32 fold enrichment (6-mer frequency, TF over GST control).
